Assay results as given in PubChem BioAssay (NCATS).
Inconclusive results are not listed. Where a call stands in place of a potency, no number is given. A number with no mark means an inactive call. The source made the active and inactive calls. Calls follow the shape of the dose curve; as a rule, active = well fitted cell-killing curve with a large enough effect; inconclusive = small, poorly fitted or top-dose-only effect, or effect the other way; inactive = flat fitted curve, though single readings scatter.

The compounds below were run on CAOV3 (assay: Primary qHTS to identify gynecologic anti-cancer compounds using libraries of approved drugs and bioactive compounds (AID 1345084; also: nearly all actives have a fitted effect of over 55% in size)). Settings: Gynecologic cancer cell panel viability, ATPlite luminescence, 48 h; series mostly up to 57.5 µM.
Summary of the method: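 Measured: luminescence after ATPlite addition (15 min, RT). Exposure: 48 h, 37 C, 5% CO2.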
For `OC[C@H]1O[C@@H](OC(CCCCc2ccc(O)cc2)CCc2ccc(O)cc2)[C@H](O[C@@H]2OC[C@](O)(CO)[C@H]2O)[C@@H](O)[C@@H]1O` (some centres undefined), the Potency was “inactive”.
For `C=C(C)[C@H]1C[C@@H](O)C(=C)CC[C@@H](O)C(=C)[C@@H](O)C1`, the Potency was “inactive”.
With `CN1C(=O)c2ccccc2NC(=O)[C@]12O[C@@H]2c1cccc(O)c1` the Potency was “inactive”.
For `C=C1C(=O)O[C@H]2[C@H]1[C@@H](OC(=O)C(C)CO)C[C@@]1(C)[C@H](O)CCC(=O)[C@H]21` (some centres undefined), the Potency was “inactive”.
For `N[C@@H](CC(=O)N1CCn2c(nnc2C(F)(F)F)C1)Cc1[nH]nc2c(F)c(F)ccc12`, the Potency was “inactive”.
For `CC1=CC(=O)CC(C)(C)C1(O)CCC(C)O` (centres undefined), the Potency was “inactive”.
In the case of `O=C(O)Cc1nn(Cc2nc3cc(C(F)(F)F)ccc3s2)c(=O)c2nccnc12`, the Potency is reported as “inactive”.
`CCOC(=O)[C@H](CCc1ccccc1)CC1(C(=O)N[C@H]2CCc3ccccc3N(CC(=O)O)C2=O)CCCC1` was tested, and the Potency was “inactive”.
In the case of `COc1cc(/C=C/C(=O)OC2[C@H](O)CC(O)(C(=O)O)C[C@H]2O)ccc1O` (some centres undefined), the Potency is reported as “inactive”.
With `Cn1ccnc1CCOC(c1cc2nccc(C(=O)O)c2[nH]1)c1ccccc1Cl` (centres undefined) the Potency was “inactive”.
`C/C=C(\C)C(=O)O[C@H]1[C@H](O)[C@]2(COC(C)=O)[C@H](O)C[C@]3(C)C(=CCC4[C@@]5(C)CC[C@H](O[C@@H]6O[C@H](C(=O)O)[C@@H](O[C@@H]7O[C@H](CO)[C@@H](O)[C@H](O)[C@H]7O)[C@H](O)[C@H]6O[C@@H]6O[C@H](CO)[C@@H](O)[C@H](O)[C@H]6O)[C@](C)(CO)C5CC[C@]43C)[C@@H]2CC1(C)C` (some centres undefined) showed an activity change, negative = cytotoxicity of -14.1% [at 11.6 µM].
In the case of `CC1=CCC2C(C)(CO)CCCC2(CO)C1CO` (centres undefined), the Potency is reported as “inactive”.
For `COc1cccc2c1CCC[C@H]2CN(C)CCc1ccc2ccoc2c1`, the Potency was “inactive”.
With `COC(=O)CC1(O)C(=O)Nc2ccccc21` (centres undefined) the Potency was “inactive”.
With `C=C1CCC2C(C)(C)C(O)CCC2(C)C1CCC(C)CCOC(=O)CCC(=O)O` (centres undefined) the Potency was “inactive”.
In the case of `CC(=O)O[C@H]1C[C@@H]2[C@]3(CC[C@]4(C)[C@@H](C5(C)CCC(C(C)(C)O)O5)[C@@H](O)C[C@@]24C)C[C@@]32CC[C@H](O[C@@H]3OC[C@@H](O)[C@H](O)[C@H]3O)C(C)(C)[C@H]12` (some centres undefined), the Potency is reported as “inactive”.
In the case of `CCCCS(=O)(=O)Nc1ncnc(OCCOc2ncc(Br)cn2)c1-c1ccc(Br)cc1`, the Potency is reported as “inactive”.
`C[C@@H]1O[C@@H](O[C@H]2[C@H](OC(=O)C34CCC(C)(C)CC3C3=CCC5C6(C)CC(O)C(O[C@@H]7O[C@H](CO)[C@@H](O)[C@H](O)[C@H]7O)C(C)(C(=O)O)C6CCC5(C)C3(CO)CC4)O[C@H](C)[C@H](O)[C@@H]2O)[C@H](O)[C@H](O)[C@H]1O[C@@H]1OC[C@@H](O)[C@H](O)[C@H]1O` (some centres undefined) was tested, and the activity change, negative = cytotoxicity was 18.2% [at 11.6 µM].
In the case of `CC1NC(=O)C(Cc2c[nH]c3ccccc23)NC1=O` (centres undefined), the Potency is reported as “inactive”.
With `CC(=O)c1c(O)cc2cccc3c2c1CC(C)(O)O3` (centres undefined) the Potency was “inactive”.
`CC(C#N)C(C)O[C@@H]1O[C@H](CO)[C@@H](O)[C@H](O)[C@H]1O` (some centres undefined) was tested, and the Potency was “inactive”.
For `CC(C)C(=O)O[C@@H]1[C@@H](O)[C@@H](O[C@H]2O[C@H](CO)[C@@H](O)[C@H](O)[C@H]2O)O[C@H](CO)[C@H]1O`, the Potency was “inactive”.
In the case of `COc1ccccc1CC(C(=O)O)N(C)C(=O)c1ccccc1` (centres undefined), the Potency is reported as “inactive”.
`C/C(=C/CO)CC[C@@H]1[C@@]2(C)CCC[C@](C)(C(=O)O)C2CC[C@@]1(C)O` (some centres undefined) was tested, and the Potency was “inactive”.
In the case of `COc1cc(C(O)C(CO)Oc2ccc(CCCO[C@@H]3O[C@@H](C)[C@H](O)[C@@H](O)[C@H]3O)cc2OC)ccc1O` (some centres undefined), the Potency is reported as “inactive”.
`C[C@@H]1O[C@@H](O[C@H]2[C@H](O[C@H]3[C@H](O[C@H]4CC[C@@]5(C)C(CC[C@]6(C)C5CC=C5[C@@H]7CC(C)(C(=O)O)C[C@@H](O)[C@]7(C)CC[C@]56C)[C@@]4(C)CO)O[C@H](C(=O)O)[C@@H](O)[C@@H]3O)O[C@H](CO)[C@H](O)[C@@H]2O)[C@H](O)[C@H](O)[C@H]1O` (some centres undefined) was tested, and the activity change, negative = cytotoxicity was 15.7% [at 11.6 µM].
For `CC(=O)O[C@H]1[C@H](Oc2ccccc2COC(=O)C2(O)C=CCCC2=O)O[C@H](CO)[C@@H](O)[C@@H]1O` (some centres undefined), the Potency was “inactive”.
For `NC(=O)[C@H]1CCCCc2c1[nH]c1ccc(Cl)cc21`, the Potency was “inactive”.
In the case of `COc1ccc(/C=C/C(=O)O[C@H]2[C@@H]3C=CO[C@@H](O[C@@H]4O[C@H](CO)[C@@H](O)[C@H](O)[C@H]4O)[C@@H]3[C@@]3(CO)O[C@@H]23)cc1O`, the Potency is reported as “inactive”.
